DT40 TDP1 no CPT: qHTS for Inhibitors of human tyrosyl-DNA phosphodiesterase 1 (TDP1): qHTS in cells in absence of CPT. AID 686978, 2013. DT40 Tdp1-/- hTDP1 cells, no CPT, ATP luminescence, 48 h. actives 15% (n = 420,000). Potency, µM (top dose mostly 46.2 µM), for the others: at the highest dose activity change, negative = growth inhibition, actives largely listed as inhibitors; note: potency is the fitted concentration of half-maximal effect; % is set by controls: 0 for no effect and ±100 for the full control effect; nearly all actives have a fitted effect of over 55% in size
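Luminescent ATP content (CellTiter-Glo) served as the growth readout. Knockout chicken DT40 cells expressing human TDP1 were exposed to compounds without camptothecin for a minimum 48 hr at 37 °C.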
IL1B secr inh: inhibitors of inflammasome signaling (IL-1 beta secretion); AID 743279; activity change, % at 57.5 µM; actives 4.7% (n = 360,000); THP-1 LPS/ATP IL-1B secretion, AlphaLISA, 16 h; hits give low values; in the data active = activity change below about -50%; inconclusive = mostly about -30% to -49%; note: % is set by controls: 0 for no effect and ±100 for the full control effect
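Secreted IL-1B measured by AlphaLISA bead assay after 16 h compound exposure of THP-1 cells; compounds (final up to 57.5 uM) added 1 h before LPS (250 ng/mL) and ATP (1.25 mM) stimulation; lower signal means less secretion.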
TDP1 cell CPT: DT40-hTDP1 cell growth loss with CPT; actives 12% (n = 420,000); Potency, µM (titrated, usually from 46.2 µM), without a hit: top-dose activity change, negative = growth inhibition, actives largely listed as inhibitors; chicken DT40 Tdp1-/-;hTDP1 cells + 20 nM CPT, ATP luminescence, 48 h; note: potency is the fitted concentration of half-maximal effect; % is set by controls: 0 for no effect and ±100 for the full control effect; nearly all actives have a fitted effect of over 55% in size
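Chicken DT40 Tdp1-/- cells stably complemented with human TDP1 were seeded at 400 cells/well in medium containing 20 nM camptothecin, exposed to pin-transferred compounds, and grown at 37 °C for at least 48 hr. Viability was read as ATP luminescence.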
BCR signal inh: blocks chronic active B-cell receptor signaling. AID 493014. ABC-DLBCL IkBa-CBG/CBR reporter, luminescence ratio, 4 h. actives 0.05% (n = 340,000). Potency, µM (top dose mostly 46.1 µM), inactives show top-dose activity change, negative = inhibition, hits mostly inhibitors; active = well fitted inhibition curve with a large enough effect in the signal ratio, with a control signal flat, not every such curve was filed as active; inconclusive = small, poorly fitted or top-dose-only effect, or effect the other way, or a change in a side signal; the % refers to the signal ratio;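 note: potency is the fitted concentration of half-maximal effect; plate controls were basal doxycycline-induced cells for no effect and cells given 10 µM MG132 for full effect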
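TMD8 human ABC-DLBCL cells with doxycycline-inducible IκBα–green luciferase fusion and unfused red luciferase, in 0.5% FBS medium; compounds up to 46 uM, 4 h at 37C. Green/red luminescence ratio, filter-overlap corrected, fitted to concentration-response curves.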
SW480 rerep: DNA re-replication induction in SW480 cells | actives 1.8% (n = 340,000) | Potency, µM (titrated, usually from 46.1 µM), inactives show at the top dose re-replication activation, hits mostly activators | SW480 DNA re-replication, Hoechst DNA content imaging, 48 h; note: potency is the fitted concentration of half-maximal effect; % of control where 0% means no effect; nearly all actives have a fitted effect of over 55% in size
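250 cells/well; 23 nL cpd via pin tool; 48 hr, 37 C, 5% CO2; Hoechst 40 min; imager read of total nuclear intensity, ex 405/em 500-530 nm.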
MCF10A rerep: DNA re-replication induction in MCF 10a cells; MCF 10A DNA re-replication, Hoechst nuclear intensity, 48 h; Potency, µM (doses to about 46.1 µM), for the others: top-dose activity, positive = re-replication, usual class: activators; actives 2.9% (n = 350,000); note: potency is the fitted concentration of half-maximal effect; % of control where 0% means no effect; nearly all actives have a fitted effect of over 50% in size
* hit, by the source's call; [ ] = dose if it differs, or a comment. Only some compounds are listed: those with a hit (about 19% of all), similar ones and a draw of the others. Unless noted, calls come from the whole dose curve; as a rule, active = well fitted curve in the direction sought with a large enough effect; inconclusive = small, poorly fitted or top-dose-only effect, or another doubt; inactive = no such curve, though single readings can be large; an effect the other way counts as inactive or inconclusive.

For COc1ccc(CN2CCN(c3ccc(F)cc3)CC2)c(OC)c1OC the results were DT40 TDP1 no CPT inconclusive, IL1B secr inh 8.8, TDP1 cell CPT inconclusive, BCR signal inh -1.0%, SW480 rerep inconclusive and MCF10A rerep -5.2%.
`O=C(NCc1cccc(C(F)(F)F)c1)c1ccc2nc([C@@H]3O[C@H](CO)[C@@H](O)[C@H]3O)[nH]c2c1` gave DT40 TDP1 no CPT -12.0%, IL1B secr inh 13.4 and TDP1 cell CPT -14.6%.
Screening Cc1ccc(S(=O)(=O)N2CC3(O)CN(C(=O)OC(C)C)N(C(=O)OC(C)C)CC3(OC(=O)NCc3ccco3)C2)cc1 (stereo not given) returned DT40 TDP1 no CPT 20.6µM*, IL1B secr inh -55.9* and TDP1 cell CPT inconclusive.
Screening CC(=O)Nc1ccc(NC(=O)C(NC(=O)C2CCC(C)CC2)C(C)C)cc1 (stereo not given) returned DT40 TDP1 no CPT -15.6% and TDP1 cell CPT -11.1%.
CC1(C(=O)Nc2ccc(F)cc2F)CCN1C(=O)Cc1ccccc1Cl (stereo not given) was read as DT40 TDP1 no CPT -20.1%, IL1B secr inh -9.7 and TDP1 cell CPT -5.7%.
`CC(=O)O[C@@H]1[C@@]2(C)O[C@H]2CC[C@]23O[C@H]2[C@H](OC3=O)C2=C(C)C(=O)O[C@@]21O` gave DT40 TDP1 no CPT inconclusive, IL1B secr inh inconclusive, TDP1 cell CPT -16.3%, BCR signal inh -11.0%, SW480 rerep inconclusive and MCF10A rerep inconclusive.
COc1cc(C(=O)N=c2sc3ccccc3n2C)cc(OC)c1OC was read as DT40 TDP1 no CPT 8.2µM*, IL1B secr inh 23.0, TDP1 cell CPT 7.31µM*, BCR signal inh inconclusive, SW480 rerep -29.8% and MCF10A rerep -1.5%.
CNc1c(NC(=O)c2ccc3c(c2)OCO3)c(=O)oc2ccccc12 was read as DT40 TDP1 no CPT 6.7%, IL1B secr inh -13.3, TDP1 cell CPT -17.6%, BCR signal inh inconclusive, SW480 rerep -2.3% and MCF10A rerep -1.2%.
Screening Cc1cc(C)n(CC(=O)NC2CCCCC2C)c(=O)c1C#N (stereo not given) returned DT40 TDP1 no CPT 1.8%, IL1B secr inh -13.0, TDP1 cell CPT -6.4%, BCR signal inh -1.0%, SW480 rerep -25.0% and MCF10A rerep -5.8%.
For COc1ccc(C(=O)CSc2nnc(Cc3ccccc3)o2)cc1 the results were DT40 TDP1 no CPT -15.6%, IL1B secr inh -9.3, TDP1 cell CPT -28.4%, BCR signal inh -0.2%, SW480 rerep 7.1% and MCF10A rerep -8.5%.
CC(=O)N1c2ccc(S(=O)(=O)NCC3CCC(C(=O)Nc4cccc(F)c4)CC3)cc2CC1C (stereo not given) was read as DT40 TDP1 no CPT 11.6µM* and TDP1 cell CPT 3.26µM*.
`C[C@@]12C(=O)N(c3cccc(F)c3)C(=O)N1[C@H](c1ccc(F)cc1)[C@@H]1C(=O)N(C3CCCCC3)C(=O)[C@@H]12` gave DT40 TDP1 no CPT inconclusive, IL1B secr inh -6.7, TDP1 cell CPT 20.6µM*, BCR signal inh 4.8%, SW480 rerep -2.7% and MCF10A rerep 0.3%.
For O=C(c1ccco1)N(Cc1cc2ccccc2[nH]c1=O)CC1CCCO1 (stereo not given) the results were DT40 TDP1 no CPT -1.0%, IL1B secr inh -2.7, TDP1 cell CPT -9.5%, BCR signal inh -15.4%, SW480 rerep -5.3%[9.22 µM] and MCF10A rerep -2.6%.
CC(=O)N1CCc2cc(S(=O)(=O)CCC(=O)NCc3ccc(Cl)cc3)ccc21 was read as DT40 TDP1 no CPT 20.6µM*, IL1B secr inh -9.4, TDP1 cell CPT inconclusive, BCR signal inh inconclusive, SW480 rerep 2.8% and MCF10A rerep -9.4%.
`COCCn1c(=O)c(C)nc2cncnc21` gave DT40 TDP1 no CPT 19.6% and TDP1 cell CPT 8.9%.
For Cc1ccc(Cl)cc1NS(=O)(=O)c1ccc(N2CCCCS2(=O)=O)cc1 the results were DT40 TDP1 no CPT 11.6µM* and TDP1 cell CPT inconclusive.
`CCn1cc2nc(SCc3ccc(F)cc3)n(Cc3ccc(Cl)cc3)c(=O)c2n1` gave DT40 TDP1 no CPT 3.26µM* and TDP1 cell CPT 6.51µM*.
For Cc1ccc(COC(=O)c2nn(C)c(=O)c3ccccc23)cc1 the results were DT40 TDP1 no CPT 13µM*, IL1B secr inh 40.8, TDP1 cell CPT inconclusive, BCR signal inh inconclusive, SW480 rerep inconclusive and MCF10A rerep 7.9%.
`O=C(c1ccc(Cl)c(Cl)c1)N1CCC(=O)N(C(COCc2ccc(Cl)cc2)Cc2ccccc2)CC1` (stereo not given) gave DT40 TDP1 no CPT 16.4µM*, IL1B secr inh -73.1*, TDP1 cell CPT inconclusive, BCR signal inh inconclusive, SW480 rerep inconclusive and MCF10A rerep inconclusive.
For O=C(NCc1ccco1)c1ccccc1NS(=O)(=O)c1ccc(Br)s1 the results were DT40 TDP1 no CPT inconclusive, IL1B secr inh 62.0, TDP1 cell CPT inconclusive, BCR signal inh 7.0%, SW480 rerep -4.3% and MCF10A rerep inconclusive.
Screening Cc1nc(N/N=C/c2ccc(O)cc2O)cc(N2CCOCC2)n1 returned DT40 TDP1 no CPT inconclusive, IL1B secr inh -99.1*, TDP1 cell CPT inconclusive, BCR signal inh inconclusive, SW480 rerep inconclusive and MCF10A rerep inconclusive.
Screening CC1(C(=O)NS(=O)(=O)c2cccc(F)c2)CCN1C(=O)CC1CCCC1 (stereo not given) returned DT40 TDP1 no CPT 4.6%, IL1B secr inh 0.0 and TDP1 cell CPT -3.9%.
Cc1ccc(-c2cc(C(=O)NCCCN3CCCC3)c3ccccc3n2)cc1C was read as DT40 TDP1 no CPT 29.1µM*, IL1B secr inh -73.1*, TDP1 cell CPT inconclusive, BCR signal inh 0.2%, SW480 rerep 0.1% and MCF10A rerep 18.9%.
Screening O=S(=O)(NCc1ccc(F)cc1)c1ccc2c(c1)OCCO2 returned DT40 TDP1 no CPT -24.3%, IL1B secr inh inconclusive, TDP1 cell CPT -15.1%, BCR signal inh -4.4%, SW480 rerep -14.2% and MCF10A rerep -1.5%.
`CC1(C(=O)O)CCC2(C)CCC3(C)C(=CC(=O)C4C5(C)CCC(=O)C(C)(C)C5CCC43C)C2C1` (stereo not given) gave DT40 TDP1 no CPT -15.5%, IL1B secr inh 9.5 and TDP1 cell CPT -14.0%.
